From PubChem BioAssay AID2315 (National Center for Advancing Translational Sciences (NCATS), 2010)
Out of some 290,000 compounds screened, about 27,000 (9.3%) were called active. Cut-off read from the data, not from the text of the source: active = inhibition mostly above about 28% (no sharp cut-off); inactive = mostly below about 43%. Many of the other results were omitted from the sample, so actives are more common in it than they were.

Experiment: A qHTS for Small Molecule Inhibitors of Shiga Toxin; note: 0% is about no effect
Conditions: Vero cells, Shiga toxin protein synthesis inhibition reporter; at 38.7 µM, hits give high values

Structure (SMILES)	inhibition
CN1/C(=C\C(=O)c2cccnc2Cl)C(C)(C)c2ccccc21	-10.8% (active)
CC(C)C[C@H]1CN=C(Nc2ccccc2)N1CC1CCCCC1	0.785% (inactive)
COc1ccc(-n2nc(C(=O)NCC(=O)N3CCC(C(N)=O)CC3)c3ccccc3c2=O)cc1OC	-12.3% (inactive)
Cc1ccc(C(=O)CSc2ccccc2C(=O)O)cc1	39.6% (inactive)
CCOC(=O)c1cccc(NS(=O)(=O)c2c(C(=O)N3CCCCCC3)c(C)n(C)c2C)c1	-9.67% (inactive)
Cc1ccc(NC2CCCN(C(=O)CCC3(C)CC3)C2)cc1C (stereo not drawn)	-22.1% (inactive)
COc1ccc(-c2ocnc2C(=O)Nc2ccc3c(c2)CCC3)cc1	-10.8% (inactive)
Cc1ccc(-c2nc(C)sc2CC(=O)O)cc1	-13.7% (inactive)
N/C(=N\OC(=O)CCC1CCCCC1)c1ccccn1	84.9% (active)
O=C(NCc1ccccc1)c1ccc(S(=O)(=O)Nc2cccc(C(F)(F)F)c2)cc1	-3.31% (inactive)
O=C(CN(C(=O)c1csnn1)c1cccc(Cl)c1)NC1CCCC1	13.6% (inactive)
CC(C)S(=O)(=O)c1csc(NC(=O)Nc2ccc(Cl)cc2)c1Cl	37.4% (inactive)
Cc1cccc(COc2ccccc2/C=N/Nc2ccc([N+](=O)[O-])cc2)c1	-8.03% (inactive)
CNc1ccc(NC(C)=O)cc1[N+](=O)[O-]	-5.19% (inactive)
Cc1occc(=O)c1OCc1c(Cl)cccc1Cl	-6.59% (inactive)
CCCc1cc(=O)oc2c(C)c(OC(C)C(=O)NCC(O)c3ccccc3)ccc12 (stereo not drawn)	-4.11% (inactive)
CNC(=O)C(=O)N/N=C/c1ccccn1	35.4% (inactive)
COc1ccc(-c2nc3n(c2Br)CCC3)cc1	87.2% (active)
CS(=O)(=O)N1CCc2nc(-c3ccccc3)sc2C1	99.9% (active)
CC1CCN(S(=O)(=O)c2ccc(NC(=O)C3CC(=O)N(c4ccccc4)C3)cc2)CC1 (stereo not drawn)	-4.69% (inactive)
Cc1nc2ccccc2c(=O)n1NC(=O)c1ccc(Cl)c([N+](=O)[O-])c1	-9.41% (inactive)
CSCCC(NS(=O)(=O)c1ccc(C)cc1)C(=O)NCCc1c[nH]c2ccccc12 (stereo not drawn)	-5.02% (inactive)
COc1ccc(CCNc2nc(-c3cccc(NC(C)=O)c3)cs2)cc1OC	0.41% (inactive)
O=C(CCN1CCCO1)N1CCCC(N2CCN(c3cccc(C(F)(F)F)c3)CC2)C1 (stereo not drawn)	3.43% (inactive)

Structure (SMILES)	inhibition
O=C(/C=C/c1ccc(Cl)cc1)Nc1ccc(S(=O)(=O)Nc2ncccn2)cc1	17% (inactive)
CCN(C(=O)CSc1nnc2ccccn12)C1CCS(=O)(=O)C1 (stereo not drawn)	-8.56% (inactive)
Cc1ccc(NC(=O)CN(C)CC(=O)Nc2cccc(F)c2)cc1[N+](=O)[O-]	14.5% (inactive)
O=C(CSc1nc2ccccc2o1)N1CCN(c2ccc(Cl)cc2)CC1	-1.01% (inactive)
CCc1ccc(NC(=O)N2CCc3ccccc3C2)cc1	120% (active)
Cc1ccc(NC(=O)C2CCCN2C(=O)OCc2ccccc2)cc1C (stereo not drawn)	-4.8% (inactive)
Cc1ccc(-c2noc(CSc3nnc(-c4ccccc4)n3C)n2)cc1	-2.98% (inactive)
COc1ccc2c(CC(=O)N3CCc4cc(OC)c(OC)cc4C3)coc2c1	-3.55% (inactive)
O=C(CNC(=O)c1ccco1)OCC(=O)c1ccccc1	46.8% (inactive)
Cc1ccc(CNC(=O)c2ccc(CS(=O)Cc3cccc(Cl)c3)o2)cc1 (stereo not drawn)	-5.59% (inactive)
C=CCn1c(CNS(=O)(=O)c2ccc(Br)cc2)nnc1SC	-6.56% (inactive)
CN(C)S(=O)(=O)c1ccc(N2CCCC2)c(C(=O)Nc2cccc(F)c2)c1	-10.4% (inactive)
NC1=NN(c2cccc(C(=O)O)c2)C(=O)C1	143% (active)
COC(=O)c1ccc(NC(=O)CSc2nc(N)c(NC(=O)c3ccc(Br)o3)c(=O)[nH]2)cc1	-12.8% (inactive)
COCCn1c(N)c(NCc2ccccc2)c(=O)[nH]c1=O	-3.86% (inactive)
Cn1cccc1C(=O)Nc1nccs1	39.3% (active)
CCc1ccc(NC(=O)N[C@H](C(=O)O)C(C)CC)cc1 (stereo partly drawn)	-3.77% (inactive)
Cc1nn(C)cc1CNC(=O)Nc1ccc(Cl)cc1	58.7% (active)
Cc1ccccc1NC(=O)c1cc(S(=O)(=O)Nc2cccc(C(=O)O)c2)ccc1Cl	24.3% (inactive)
Cc1cc(OC(=O)c2ccccc2Cl)ccc1N1C(=O)CCC1=O	60.4% (active)
COc1ccc(C2=NS(=O)(=O)N(C)C(C(=O)NC(C)c3ccccc3)=C2)cc1 (stereo not drawn)	10.4% (inactive)
COc1cc(OC)c(C(=O)NCc2ccc3c(c2)OCO3)cc1OC	-10.8% (inactive)
O=C(O)c1cc(S(=O)(=O)NC2CCCc3ccccc32)ccc1O (stereo not drawn)	16.7% (inactive)
CCOC(=O)c1ccc(NC(=O)c2ccc(NC(=O)C3CCCO3)cc2)cc1 (stereo not drawn)	21.1% (inactive)
